We go through 7 molecules from PubChem BioAssay (NCATS).

Unmarked numbers belong to inactive results. Records with an inconclusive call do not appear. Calls of active or inactive are those of the source. Unless noted, the call rests on the fitted dose curve; in most records, active means well fitted curve in either direction with a large enough effect (not every such curve was filed as active); inconclusive means small, poorly fitted or top-dose-only effect, or another doubt; inactive means flat fitted curve, though single readings scatter.

Chain of Cytochrome P450 1A2 (Homo sapiens) (P05177 whole entry, looked up): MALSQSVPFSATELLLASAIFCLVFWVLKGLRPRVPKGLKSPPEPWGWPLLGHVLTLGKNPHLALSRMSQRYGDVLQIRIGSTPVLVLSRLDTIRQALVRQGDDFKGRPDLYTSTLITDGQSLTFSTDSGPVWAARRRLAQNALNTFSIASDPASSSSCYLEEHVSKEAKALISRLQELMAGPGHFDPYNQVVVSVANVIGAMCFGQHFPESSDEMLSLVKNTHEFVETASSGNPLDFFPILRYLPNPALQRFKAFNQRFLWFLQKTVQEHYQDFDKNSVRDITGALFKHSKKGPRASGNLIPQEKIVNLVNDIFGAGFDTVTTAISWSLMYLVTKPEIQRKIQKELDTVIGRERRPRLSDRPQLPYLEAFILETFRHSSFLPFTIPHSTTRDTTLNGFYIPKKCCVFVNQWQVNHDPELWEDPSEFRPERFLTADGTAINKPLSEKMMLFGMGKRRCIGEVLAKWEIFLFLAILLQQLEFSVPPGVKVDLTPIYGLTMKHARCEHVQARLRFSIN
Chain of 3',5'-cyclic-AMP phosphodiesterase 4B (Homo sapiens) (Q07343 whole entry, looked up): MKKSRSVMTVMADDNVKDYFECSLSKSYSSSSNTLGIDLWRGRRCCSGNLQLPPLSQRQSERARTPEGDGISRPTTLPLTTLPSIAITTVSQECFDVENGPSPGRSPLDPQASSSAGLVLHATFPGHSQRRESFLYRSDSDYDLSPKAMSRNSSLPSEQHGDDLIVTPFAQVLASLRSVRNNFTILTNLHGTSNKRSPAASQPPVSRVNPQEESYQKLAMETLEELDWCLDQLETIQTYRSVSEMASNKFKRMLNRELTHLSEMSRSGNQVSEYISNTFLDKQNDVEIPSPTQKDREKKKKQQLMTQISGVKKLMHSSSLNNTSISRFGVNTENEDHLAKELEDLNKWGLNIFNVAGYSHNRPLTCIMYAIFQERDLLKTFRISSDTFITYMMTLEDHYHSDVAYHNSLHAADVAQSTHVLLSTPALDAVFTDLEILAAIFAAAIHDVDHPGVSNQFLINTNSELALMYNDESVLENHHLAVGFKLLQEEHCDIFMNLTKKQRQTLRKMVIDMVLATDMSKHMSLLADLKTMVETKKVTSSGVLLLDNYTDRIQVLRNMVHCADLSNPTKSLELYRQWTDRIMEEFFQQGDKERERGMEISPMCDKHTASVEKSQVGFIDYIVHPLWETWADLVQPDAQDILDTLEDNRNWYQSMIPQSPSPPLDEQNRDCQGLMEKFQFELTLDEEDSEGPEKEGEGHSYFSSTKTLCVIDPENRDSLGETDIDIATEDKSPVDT

Tested on in the first assay: not listed separately
The experiment in a line: AP1 Signaling Pathway (AID 357).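 Further: ME-180 reporter cells stimulated with EGF at its EC50 level; on the % scale 0 is the no-effect control and ±100 the full control effect.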 The following applies: ME-180 AP-1-bla reporter, EGF-induced, beta-lactamase ratio, 5 h; series mostly up to 17.2 µM; activity change, negative = inhibition: at the top concentration. The procedure, abridged: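 Titration-series screen for positive or negative modulators of EC50 EGF-induced signaling in ME-180 cells carrying an AP-1-driven beta-lactamase reporter. After 5 hours at 37 degrees Celsius, CCF4 460nm/530nm emission ratio gave %Activity; AC50 values derived.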
For `Nc1ccc(S(=O)(=O)Nc2ncccn2)cc1`, the outcome was inactive.
In the case of `O=C(O)[C@H](Cc1c[nH]c2ccccc12)N1C(=O)c2ccccc2C1=O`, the “activity change, negative = inhibition” value is 3.98% [at 7.69 µM].
On the same count and under the same terms, with `C[C@H]1C[C@@H]2[C@@H]([C@@H](O)C[C@@]3(C)[C@H]2CC[C@]3(O)C(=O)CO)[C@@]2(C)C=CC(=O)C=C12` the figure was 0.95%.
Same read-out and setting: with `CN(C)CCCN=c1c2ccccc2n(C)c2[nH]c(=O)n(C)c(=O)c12` the figure was 17.6% [at 7.69 µM].

For a further assay, the target named is Cytochrome P450 1A2 (Homo sapiens) (UniProt P05177). The experiment in a line: p450-cyp1a2 (AID 410; calls by dose curve; further: potency means the concentration at half of the fitted maximal effect;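 on activity change, negative = inhibition: -100% = full effect of reference inhibitor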). The following applies: recombinant CYP1A2, luciferin-ME demethylation, luminescence; series mostly up to 57 µM; activity change, negative = inhibition: at the top concentration. The procedure, abridged:
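20nM CYP1A2, 100uM Luciferin-ME (=Km), 100mM KPO4; cpd 10 min RT; +NADPH regen, 60 min RT; stop/detect 20 min; luminescence. Normalized to furafylline 57 uM = full inhibition.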
On to `CC(C)c1ccc(Cn2ccc3c4c(N)nc(NC5CC5)nc4ccc32)cc1`, for which the Potency is 1.58 µM (active).
With `Nc1ccc(S(=O)(=O)Nc2ncccn2)cc1`, the “activity change, negative = inhibition” value was -0.2% [at 25.6 µM].
On to `O=C(O)[C@H](Cc1c[nH]c2ccccc12)N1C(=O)c2ccccc2C1=O`, for which the activity change, negative = inhibition was -8.3% [at 2.29 µM].
In the case of `O=c1c2ccccc2nc2n1CCc1c-2[nH]c2ccccc12`, the Potency is 0.316 µM (active).
Consider `COC(=O)C[C@](O)(CCCC(C)(C)O)C(=O)O[C@@H]1C(OC)=C[C@]23CCCN2CCc2cc4c(cc2[C@H]13)OCO4`, for which the “activity change, negative = inhibition” value was -9.9%.
As for `CN(C)CCCN=c1c2ccccc2n(C)c2[nH]c(=O)n(C)c(=O)c12`, the Potency was 5.01 µM (active).

Tested on in a further assay: not listed separately
Put plainly: NFAT Signaling Pathway (AID 444).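 Further: carbachol stimulus at about its EC50 of 1 µM final; on the % scale 0 is the no-effect control and ±100 the full control effect.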 The following applies: Jurkat NFAT-bla M1, carbachol, beta-lactamase ratio, 5 h; series mostly up to 17.2 µM; activity change, negative = inhibition: at the top concentration. The gist of the method: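 Read-out: CCF4 FRET ratio (460 nm/530 nm) after 1 h RT dye loading, used for %activity and AC50 from titration series. Cells: Jurkat NFAT-β-lactamase/M1 line, treated with compound plus 1 uM carbachol for 5 h, 37 °C.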
As to `Nc1ccc(S(=O)(=O)Nc2ncccn2)cc1`, the result was inactive.
Consider `O=C(O)[C@H](Cc1c[nH]c2ccccc12)N1C(=O)c2ccccc2C1=O`, for which the “activity change, negative = inhibition” value was 7.25% [at 7.69 µM].
Still for that read-out and setting: with `O=c1c2ccccc2nc2n1CCc1c-2[nH]c2ccccc12` the figure was 7.1% [at 38 µM]; with `C[C@H]1C[C@@H]2[C@@H]([C@@H](O)C[C@@]3(C)[C@H]2CC[C@]3(O)C(=O)CO)[C@@]2(C)C=CC(=O)C=C12`, -2.65%.

Tested on in a further assay: not listed separately
Put plainly: Stat Signaling Pathway (AID 446).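 Further: ME-180 cervical cancer cells given 40 pM IL-6 alongside compound; SIE-controlled beta-lactamase reporter measured as 460/530 nm FRET emission ratio; on the % scale 0 is the no-effect control and ±100 the full control effect.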 The following applies: ME-180 (cervical carcinoma) SIE beta-lactamase reporter, IL-6 stimulated, 5 h; series mostly up to 17.2 µM; activity, negative = inhibition: at the top concentration. The gist of the method: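 Compound effects on IL-6-induced STAT reporter activity were measured in ME-180 cells. After overnight culture, cells were co-treated with 40 pM IL-6 for 5 hrs before beta-lactamase substrate loading at room temperature.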
Consider `Nc1ccc(S(=O)(=O)Nc2ncccn2)cc1`, for which the result was inactive.
As for `O=C(O)[C@H](Cc1c[nH]c2ccccc12)N1C(=O)c2ccccc2C1=O`, the “activity, negative = inhibition” value was 6.26% [at 7.69 µM].
On the same count and under the same terms, with `O=c1c2ccccc2nc2n1CCc1c-2[nH]c2ccccc12` the figure was 1.69% [at 38 µM].
Still for that read-out and setting: with `C[C@H]1C[C@@H]2[C@@H]([C@@H](O)C[C@@]3(C)[C@H]2CC[C@]3(O)C(=O)CO)[C@@]2(C)C=CC(=O)C=C12` the figure was 1.43%.

For the next assay, the target named is Glucocorticoid receptor (Homo sapiens) (UniProt P04150). The experiment in a line: GR-GFP Redistribution (AID 450;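 active means compounds whose dose series gives a full or clear partial fitted curve of increased nuclear translocation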; further: potency means the concentration at half of the fitted maximal effect). The following applies: U2OS GR-GFP nuclear translocation, laser cytometry, 2 h.
Chain of Glucocorticoid receptor (Homo sapiens) (P04150 whole entry, looked up): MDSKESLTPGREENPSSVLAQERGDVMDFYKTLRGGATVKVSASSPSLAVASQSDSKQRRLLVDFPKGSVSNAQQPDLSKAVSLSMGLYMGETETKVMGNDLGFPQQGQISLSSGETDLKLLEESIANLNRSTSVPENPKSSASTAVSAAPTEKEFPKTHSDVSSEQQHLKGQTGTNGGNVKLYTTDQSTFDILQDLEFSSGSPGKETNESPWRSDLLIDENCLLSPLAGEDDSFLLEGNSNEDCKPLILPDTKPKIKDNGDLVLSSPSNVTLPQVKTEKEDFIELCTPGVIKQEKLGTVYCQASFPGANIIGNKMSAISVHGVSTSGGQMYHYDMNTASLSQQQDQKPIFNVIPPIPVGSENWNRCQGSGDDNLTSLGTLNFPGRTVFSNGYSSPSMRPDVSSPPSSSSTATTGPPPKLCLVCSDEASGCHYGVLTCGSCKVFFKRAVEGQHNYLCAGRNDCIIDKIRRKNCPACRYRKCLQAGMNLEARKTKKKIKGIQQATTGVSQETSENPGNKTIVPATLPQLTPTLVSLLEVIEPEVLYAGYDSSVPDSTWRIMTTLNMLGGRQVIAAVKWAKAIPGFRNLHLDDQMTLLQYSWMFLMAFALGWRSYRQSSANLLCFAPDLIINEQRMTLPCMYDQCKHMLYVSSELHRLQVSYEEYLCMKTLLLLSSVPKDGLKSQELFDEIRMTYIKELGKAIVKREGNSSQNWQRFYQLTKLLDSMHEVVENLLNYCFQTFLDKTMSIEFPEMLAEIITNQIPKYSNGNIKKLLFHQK
Consider `CC(C)c1ccc(Cn2ccc3c4c(N)nc(NC5CC5)nc4ccc32)cc1`, for which the Potency is greater than 46 µM.
On the same count and under the same terms, with `O=C(O)[C@H](Cc1c[nH]c2ccccc12)N1C(=O)c2ccccc2C1=O` the figure was greater than 46 µM; with `O=c1c2ccccc2nc2n1CCc1c-2[nH]c2ccccc12`, greater than 46 µM; with `COC(=O)C[C@](O)(CCCC(C)(C)O)C(=O)O[C@@H]1C(OC)=C[C@]23CCCN2CCc2cc4c(cc2[C@H]13)OCO4`, greater than 46 µM.
Turning to `CN(C)CCCN=c1c2ccccc2n(C)c2[nH]c(=O)n(C)c(=O)c12`, the Potency is greater than 46 µM.

The target is the same in a further assay. Put plainly: GR-EFC Redistribution (AID 451; calls by dose curve; further: potency means the concentration at half of the fitted maximal effect). The following applies: CHO-K1 GR-EFC translocation, beta-gal luminescence, 2 h. The procedure, abridged: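 Translocation of GR-ED fusion to nuclear EA restores b-gal, read by luminescence after 1 h room-temperature detection. Engineered CHO-K1 biosensor cells, 1,000/well, exposed 2 h at 37 C to titrations up to 46 uM final.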
Consider `CC(C)c1ccc(Cn2ccc3c4c(N)nc(NC5CC5)nc4ccc32)cc1`, for which the Potency was greater than 46 µM.
On the same count and under the same terms, with `O=C(O)[C@H](Cc1c[nH]c2ccccc12)N1C(=O)c2ccccc2C1=O` the figure was greater than 9.22 µM.
The same measure, in the same setting: with `O=c1c2ccccc2nc2n1CCc1c-2[nH]c2ccccc12` the figure was greater than 46 µM; with `COC(=O)C[C@](O)(CCCC(C)(C)O)C(=O)O[C@@H]1C(OC)=C[C@]23CCCN2CCc2cc4c(cc2[C@H]13)OCO4`, greater than 46 µM; with `CN(C)CCCN=c1c2ccccc2n(C)c2[nH]c(=O)n(C)c(=O)c12`, greater than 9.22 µM.

The target of a further assay is Mitogen-activated protein kinase 10 (Mus musculus) (UniProt Q61831). The experiment in a line: JNK3 AlphaScreen Assay (AID 530).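 Further: kinase came from lysate of stimulated human HepG2 cells; signal reports phosphorylation of biotinylated GST-cJun 1-79 at Ser73 with 10 µM ATP; on the % scale 0 is the no-effect control and ±100 the full control effect.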 The following applies: JNK3 lysate, c-Jun phosphorylation; series mostly up to 57.1 µM; activity change, negative = inhibition: at the top concentration. The source says: NIH Chemical Genomics Center [NCGC]
NIH Molecular Libraries Screening Centers Network [MLSCN]
The c-jun N-terminal kinase (JNK) family are serine/threonine protein kinases that phosphorylate c-jun, a component of the transcription factor […] (AP-1). JNK kinases are members of the mitogen-activated protein kinase family including the extracellular regulated kinases and p38 kinases. Three JNK genes (JNK 1, 2, and 3) have been identified in humans so far. JNK1 and JNK2 have a broad distribution and JNK3 is primarily found in neuronal tissues and cardiac myocytes.
JNK3 has been under consideration as a target for the treatment of neurodegenerative disorders. […] JNK pathway is also involved in pathological process in a mouse model of Parkinson's disease (Xia et al., 2001).
Given these potential tissue distributions and links to neuroprotection, JNK3 inhibitors should provide useful investigational tools to study the role of this kinase in several diseases including, arthritis, stroke, myocardial infarction, ischemic injury and Parkinson's disease.
A homogeneous AlphaScreen is developed to measure the activity of JNK3. AlphaScreen is a two bead-based proximity-dependent chemical energy transfer luminescent assay platform. The phosphorylation of a biotinylated c-jun substrate by JNK3 can be detected with an antibody raised against phosphorylated c-jun. This process brings streptavidin donor beads and Protein-A acceptor beads to within a proximity range of <200 nm, and subsequently lead a chemical luminescent reaction upon exciting donor beads with 680 nm laser excitation light. Inhibition of JNK3 activity by small molecules and subsequent decrease in the antibody binding to biotinylated c-jun could attenuate or abolish this chemical luminescent reaction.
Yang DD, Kuan CY, Whitmarsh AJ, Rincon M, Zheng TS, Davis RJ, Rakic P and Flavell RA (1997) Absence of excitotoxicity-induced apoptosis in the hippocampus of mice lacking the Jnk3 gene. Nature 389:865-870. [PMID: 9349820]
Herdegen T, Claret FX, Kallunki T, Martin-Villalba A, Winter C, Hunter T, and Karin M (1998) Lasting N-terminal phosphorylation of c-Jun and activation of c-Jun N-terminal kinases after neuronal injury. J.Neurosci. 18:5124-5135. [PMID: 9651196]
Xia XG, Harding T, Weller M, Bieneman A, Uney JB and Schulz JB (2001) Gene transfer of the JNK interacting protein-1 protects dopaminergic neurons in the MPTP model of Parkinson's disease. Proc.Natl.Acad.Sci.U.S.A. 98:10433-10438.
NCGC Assay Protocol Summary:
GST-cJun (1-79) (Stratagene, La Jolla CA, #205145) was biotnylated by PerkinElmer (PerkinElmer-BioSignalInc. Montreal, Canada) and was detectable by the streptavidin Donor beads. Anti-(phospho)cJun (Ser73) antibody was from UpState (Charlottesvilles, VA, #06-659). JNK3-containing lysates were generated from HepG2 cells and pre-activated by interleukin1-beta and tumor necrosis factor alpha. All reagents were stored at -20 C before using. Phosphorylated biotinylated-GST-cJun was recognized by Anti-(phospho)cJun (Ser73) antibody and this process brings acceptor and donor beads together. Therefore JNK3 phosphorylation of cJun can be measured by Alpha reading by EnVision (PerkinElmer, Boston, MA).
The composition of kinase buffer was (in mM) 20 tris- HCl (pH 7.6) 10 MgCl2, 1 DTT, and 0.1 Na3VO4 and 0.01% Tween-20. Beads were diluted in detection buffer containing (in mM) 20 tris-HCl (pH 7.7), 20 NaCl and 80 EDTA and 0.3% BSA. The assay was performed at room temperature. All compounds were screened as titrations from 0.6 nM to 46 uM final concentration. The assay was performed in 1536-well format (white solid bottom and untreated) as follows:
Sequence,Parameter,Value,Description
1,Reagent,3 uL,Biotin-GST-cJun, Anti-(phospho)cJun and pre-activated JNK3-containing lysates
2,Compound,23 nL,Final concentration was 0.6nM to 46uM
3,Time,15 minutes,Room Temperature
4,Reagent,1 uL,ATP final concentration 10uM
6,Reagent,0.5 uL,2ng/well bead mixture
[…]
Turning to `CC(C)c1ccc(Cn2ccc3c4c(N)nc(NC5CC5)nc4ccc32)cc1`, the “activity change, negative = inhibition” value was -3.09%.
The same measure, in the same setting: with `Nc1ccc(S(=O)(=O)Nc2ncccn2)cc1` the figure was -3.86% [at 25.6 µM]; with `O=C(O)[C@H](Cc1c[nH]c2ccccc12)N1C(=O)c2ccccc2C1=O`, -0.545% [at 11.4 µM]; with `O=c1c2ccccc2nc2n1CCc1c-2[nH]c2ccccc12`, -28.2%.
The same measure, in the same setting: with `COC(=O)C[C@](O)(CCCC(C)(C)O)C(=O)O[C@@H]1C(OC)=C[C@]23CCCN2CCc2cc4c(cc2[C@H]13)OCO4` the figure was 6.75%; with `C[C@H]1C[C@@H]2[C@@H]([C@@H](O)C[C@@]3(C)[C@H]2CC[C@]3(O)C(=O)CO)[C@@]2(C)C=CC(=O)C=C12`, 1.66% [at 25.6 µM].
Still for that read-out and setting: with `CN(C)CCCN=c1c2ccccc2n(C)c2[nH]c(=O)n(C)c(=O)c12` the figure was 0.481% [at 11.4 µM].

A further assay addresses 3',5'-cyclic-AMP phosphodiesterase 4B (Homo sapiens) (UniProt Q07343). Put plainly: qHTS Assay for Inhibitors of PDE-IV (AID 607; active means well fitted activation curve with a large enough effect in the main read-out, with a control signal flat, not every such curve was filed as active; further: % of control where 0% means no effect). The following applies: HEK293 ACTOne CNG channel cells, membrane potential fluorescence; series mostly up to 22.9 µM; activation (PDE inhibition): at the top concentration. The gist of the method: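 ACTOne HEK293 cells carry a modified cAMP-gated CNG channel and express endogenous PDE4; plated 1000 cells/well, compounds up to 22.9 uM final. Membrane-potential dye fluorescence (ex 535/em 590) was read; parental cells received 10 uM forskolin + 100 uM RO 20-1724.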
On to `Nc1ccc(S(=O)(=O)Nc2ncccn2)cc1`, for which the “activation (PDE inhibition)” value was -1.29%.
On the same count and under the same terms, with `O=C(O)[C@H](Cc1c[nH]c2ccccc12)N1C(=O)c2ccccc2C1=O` the figure was -11.4%; with `O=c1c2ccccc2nc2n1CCc1c-2[nH]c2ccccc12`, 25.3%; with `COC(=O)C[C@](O)(CCCC(C)(C)O)C(=O)O[C@@H]1C(OC)=C[C@]23CCCN2CCc2cc4c(cc2[C@H]13)OCO4`, -34.8%.
For `C[C@H]1C[C@@H]2[C@@H]([C@@H](O)C[C@@]3(C)[C@H]2CC[C@]3(O)C(=O)CO)[C@@]2(C)C=CC(=O)C=C12`, the “activation (PDE inhibition)” value is 2.98%.
Consider `CN(C)CCCN=c1c2ccccc2n(C)c2[nH]c(=O)n(C)c(=O)c12`, for which the “activation (PDE inhibition)” value was -4.36%.
